We go through 17 compounds from PubChem BioAssay (NCATS).

Assay [1] is described as follows: qHTS Assay for Identifying Gametocytocidal Compounds (AID 743244). Also: potency is read from the fitted curve at half-maximal effect.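 As to max response: % is scaled to controls: 0 for no effect and ±100 for the full control effect; actives lower the fluorescent signal which means gametocytes are killed.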 Particulars: P. falciparum 3D7 stage III-V gametocytes, alamarBlue, 72 h; max response: stronger effect = lower value. Summed up: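 Using 20,000 stage III–V 3D7 gametocytes per well, compounds were incubated 72 h under 37 °C/5% CO2. Viability was then assessed by 24 h alamarBlue reduction, measured fluorometrically at 525/598 nm.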

Assay [2] is described as follows: qHTS assay for measurement of the activity of small molecule inhibitors on Zika virus induced Caspase-3 activity in human iPSC derived neural progenitor cells (hNPCs) (AID 1224857). Also: % of control where 0% means no effect; nearly all actives have a fitted effect of over 65% in size. Summed up: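 After overnight (16–20 h) culture at 350 cells/well, hNPCs get compound, then ZIKV 2 FFU/cell one hour later. Six hours on, Caspase-Glo 3/7 is added and luminescence measured.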

Assay [3] in a line: qHTS assay for measurement of the activity of small molecule inhibitors on Zika virus induced Caspase-3 activity in human astrocytoma cells (AID 1224859).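 Also: plate controls were ZIKV-infected untreated cells for no effect and uninfected cells for full effect.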 Put shortly: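 Inhibition of Zika-induced caspase-3/7 activity: SNB-19 cells, 1 h compound pretreatment, ZIKV 2 FFU/cell for 6 h at 37 C, Caspase-Glo luminescence read-out.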
Assay [4] is described as follows: P-glycoprotein substrates identified in KB-8-5-11 adenocarcinoma cell line, qHTS therapeutic library screen (AID 1346987). Also: nearly all actives have a fitted effect of over 65% in size. Also: potency is read from the fitted curve at half-maximal effect. Put shortly: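 P-gp-mediated resistance screen: KB-8-5-11 cells treated 72 h with compounds in dose-response. CellTiter-Glo viability.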
Assay [5] is described as follows: qHTS assay for small molecule antagonists of the retinoid-related orphan receptor gamma (ROR-gamma) signaling pathway - cell viability counter screen (AID 720652; active = well fitted curve in the direction sought with a large enough effect in the repeat runs; an effect the other way counts as inactive or inconclusive;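 also: compound exposure lasted 16 hr before ATP read; % is scaled to controls: 0 for no effect and ±100 for the full control effect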). Put shortly: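 Cytotoxicity is quantified via intracellular ATP (CellTiter-Glo luminescence) in doxycycline-induced CHO ROR response element-luciferase reporter cells treated with compound for 16 hr at 37 C, 5% CO2.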

Assay [6] can be described thus: qHTS assay for small molecule agonists of the antioxidant response element (ARE) signaling pathway measured by Nrf2-dependant transcriptional activity - cell viability counter screen (AID 720653; active = well fitted curve in the direction sought with a large enough effect in the repeat runs; an effect the other way counts as inactive or inconclusive; also: potency is read from the fitted curve at half-maximal effect; as to max response: % is scaled to controls: 0 for no effect and ±100 for the full control effect). Particulars: ARE-bla HepG2 viability, CellTiter-Glo ATP luminescence, 16 h; max response: stronger effect = lower value. Summed up: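 Cytotoxicity counter screen: intracellular ATP quantified by CellTiter-Glo luminescence in the same ARE-bla HepG2 plates, after 16 h compound exposure and a 2 h beta-lactamase substrate step.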

Assay [7] can be described thus: qHTS assay for cell viability of HEK293 cells (AID 743288). Also: % is scaled to controls: 0 for no effect and ±100 for the full control effect; nearly all actives have a fitted effect of over 50% in size. Particulars: ATP luminescence (CellTiter-Glo), 18 h, stronger effect = lower value. Summed up:
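Environmental chemicals tested in qHTS format against parental HEK293 cells; 18 h treatment, 37 C; read-out ATP luminescence (CellTiter-Glo), 30 min RT development.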

Assay [8] is described as follows: qHTS assay for cell viability of the p53RE-bla HCT-116 cell line (AID 743292). Also: % is scaled to controls: 0 for no effect and ±100 for the full control effect; nearly all actives have a fitted effect of over 55% in size. Summed up:
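HCT-116 p53RE-bla cells seeded 4,000/well; 5 h at 37 C; compound (DMSO) added; 16 h at 37 C; CellTiter-Glo added, 30 min RT; luminescence read.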

A short description of assay [9]: qHTS profiling of the MIPE4 collection as inhibitors of Plasmodium falciparum (3D7) proliferation (AID 743344; call rule not given here;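 also: scaled between DMSO vehicle wells and 0.29 µM artemisinin as full inhibition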). Particulars: P. falciparum 3D7 in erythrocytes, SYBR Green DNA fluorescence, 72 h; at 28.5 µM (top of the series) unless noted. Summed up: (§1)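 Erythrocytes infected with P. falciparum (0.3% parasitemia, 2.5% hematocrit) incubated with compounds 72 h at 37 C, 5% CO2. Lysis with saponin/Triton buffer containing SYBR Green I, overnight at room temperature in the dark; DNA fluorescence (485/535 nm) normalised to 0.29 uM artemisinin and DMSO.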

Assay [10] can be described thus: qHTS profiling of the MIPE4 collection as inhibitors of Plasmodium falciparum (DD2) proliferation (AID 743345; call rule not given here). Particulars: P. falciparum Dd2 in erythrocytes, SYBR Green DNA, 72 h; at 28.5 µM (top of the series) unless noted. Put shortly: as §1
Assay [11] in a line: qHTS profiling of the MIPE4 collection as inhibitors of Plasmodium falciparum (DD2) proliferation (Rep 2) (AID 743346; call rule not given here). The note with it: P. falciparum Dd2 in erythrocytes, SYBR Green DNA, 72 h; at 28.5 µM (top of the series) unless noted. Summed up: as §1
Assay [12] can be described thus: qHTS profiling of the MIPE4 collection as inhibitors of Plasmodium falciparum (HB3) proliferation (AID 743347; call rule not given here;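 also: plate controls were DMSO vehicle wells for no effect and artemisinin wells for full effect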). The note with it: P. falciparum HB3 in erythrocytes, SYBR Green DNA, 72 h; at 28.5 µM (top of the series) unless noted. Put shortly:
as §1

The nature of assay [13]: Natriuretic polypeptide receptor (hNpr1) antagonism - Pilot counterscreen GloSensor control cell line (AID 1347045; calls by dose curve; also: potency is read from the fitted curve at half-maximal effect; as to activity change, negative = inhibition: % is scaled to controls: 0 for no effect and ±100 for the full control effect). Put shortly: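 This counterscreen uses HEK293 cells expressing the GIP/pGS-40F cGMP biosensor. Compound-treated cells are challenged with 50 uM sodium nitroprusside, and the luciferase signal is compared before and after stimulation.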
A short description of assay [14]: P-glycoprotein substrates identified in KB-3-1 adenocarcinoma cell line, qHTS therapeutic library screen (AID 1346986). Also: nearly all actives have a fitted effect of over 60% in size. Put shortly:
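Counter-screen: cherry-picked hits retested in the KB pair and in HEK-293 pcDNA/MDR-19 cells ± tariquidar. Primary screen used 72 h CellTiter-Glo viability in KB-3-1 and KB-8-5-11.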

SMILES strings stand for the structures. Where “and” joins values, the source holds several entries; their conditions need not be identical. Identical values can stand only once. Inconclusive results are not listed. Calls of active or inactive are those of the source. Unless noted, calls follow the shape of the dose curve; as a rule, active = well fitted curve in the direction sought with a large enough effect; inconclusive = small, poorly fitted or top-dose-only effect, or another doubt; inactive = no such curve, though single readings can be large; an effect the other way counts as inactive or inconclusive.

With `Nc1c(NC/C=C\COc2cc(CN3CCCCC3)ccn2)c(=O)c1=O`, in assay [1], the max response was -0.695% (inactive). In addition, the Potency entry in assay [2] and in assay [4] was “inactive” each time. Further, the compound was classed as inactive in assay [3].
For the compound `CCOC(=O)Cn1cccc1-c1nc(-c2ccc(OC)cc2)c(-c2ccc(OC)cc2)s1`, the max response in assay [1] was 9.5% (inactive). For the same compound, the Potency entry in assay [2] and in assay [4] was “inactive” throughout. Also, the compound was classed as inactive in assay [3].
For `O=C(OCC(COC(=O)c1cccnc1)(COC(=O)c1cccnc1)COC(=O)c1cccnc1)c1cccnc1`, the max response in [1] is 13.3% (inactive). The Potency result in [2] and in assay [4] was “inactive” in each case. In addition, the result in [3] was inactive.
Take `O=[N+]([O-])c1nccn1CO[C@@H](CO)[C@H](O)CO`: the max response in assay [1] is -9.19% (inactive). Moreover, the Potency result in [2] and in assay [4] was “inactive” each time. Further, the compound was called inactive in [3].
Regarding `CC1CN(c2cc3c(cc2F)c(=O)c(C(=O)O)cn3-c2ccc(F)cc2F)CCN1` (stereo not drawn), the max response in assay [1] is -18.1% (inactive). Further, the activity change, negative = inhibition was -6.17% [at 4.53 µM] (inactive) in assay [2] and -1.94% [at 4.53 µM] (inactive) in assay [3]. Further, the Potency result in assay [4] is “inactive”.
For the compound `CC(=O)OCC(=O)[C@@]1(O)CCC2C3CCC4=CC(=O)CC[C@]4(C)C3[C@@H](O)C[C@@]21C` (stereo partly drawn), in assay [1], the max response is -8.54% (inactive). Moreover, the Potency result in assay [2] and in [4] was “inactive” each time. For the same compound, the call in assay [3] was inactive.
With `C[C@]12CCC(=O)C=C1CC[C@@H]1[C@@H]2[C@@H](O)C[C@@]2(C)[C@H]1CC[C@]2(O)C(=O)COC(=O)CCC(=O)O`, in [1], the max response is -22.1% (inactive). Besides, the Potency entry in [2] and in assay [4] was “inactive” each time. Moreover, the compound was classed as inactive in assay [3].
Turning to `CC(C)(c1ccc(O)cc1)c1ccc(O)cc1`, the compound was classed as inactive in assay [5]. For the same compound, the max response was -12.4% (inactive) and -0.346% (inactive) and -0.0074% (inactive) in [6]; 0.899% (inactive) and -7.06% (inactive) and -9.11% (inactive) in [7]. The Potency entry in [8] is “inactive”.
For `CCCCCCCCCCCCCCCC[n+]1ccccc1`, the max response is -10.4% (inactive) in assay [6] and -27.3% (inactive) in assay [7]. For the same compound, the Potency result in assay [8] was “inactive”.
As for `CC(NCCC(c1ccccc1)c1ccccc1)c1ccccc1` (stereo not drawn), the parasite growth, % of DMSO control in assay [9] stood at 9.45%. The parasite growth remaining, % of DMSO control (lower = more inhibition) in [10] was found to be 9.26%. In assay [11], this compound yielded a parasite growth, % of control (lower = inhibition) of 16.7%. Also, in [12], the growth, % of control is 3.07%.
On to `CC(C)N(CCC(=O)c1ccc2ccccc2c1)Cc1ccccc1`, for which, in assay [13], the Potency was 13.1 µM (active).
Still for that read-out and setting: the result for `COc1cccc2c1[C@@H]1CN(CCCCn3c(=O)[nH]c4c(sc5ncc(-c6ccccc6)nc54)c3=O)C[C@@H]1CO2` reads “inactive”.
Regarding `Nc1c2ccccc2nc2ccccc12`, in assay [5], the compound was called inactive. Moreover, the figures for the Potency in assay [6], in [1] and in [4] were 31.6 µM (active), 10 µM (active) and 13 µM (active), respectively. Further, the Potency result in assay [8] and in assay [2] was “inactive” in each case.
As to `O=C1OC2(c3ccccc31)c1cc(I)c(O)c(I)c1Oc1c2cc(I)c(O)c1I`, the max response in assay [1] is -3.42% (inactive). The Potency entry in assay [2] was “inactive”. For the same compound, the compound was called inactive in assay [3].
As for `CCOC(=O)C1=C(C)NC(C)=C(C(=O)OCC)C1c1ccccc1/C=C/C(=O)OC(C)(C)C`, in assay [1], the max response was 4.06% (inactive). Besides, the Potency result in assay [2] is “inactive”. Moreover, the compound was classed as inactive in assay [3].
For `Cc1cc(O)c2c(O)c3c(O)cccc3cc2c1`, in assay [1], the max response was 12.2% (inactive). Further, the Potency entry in assay [2] was “inactive”. Moreover, the compound was classed as inactive in [3].
For the compound `CCN1C(=O)c2ccccc2C1Nc1ccc(OCCN2CCCCC2)cc1` (stereo not drawn), the Potency result in assay [2] and in assay [14] was “inactive” throughout.
